Results from PubChem BioAssay (NCATS).
Results filed as inconclusive are left out. Activity calls are given as the source filed them. Calls follow the shape of the dose curve; as a rule, active = well fitted curve in the direction sought with a large enough effect; inconclusive = small, poorly fitted or top-dose-only effect, or another doubt; inactive = no such curve, though single readings can be large; an effect the other way counts as inactive or inconclusive.

Columns and labels:
[1] = Quantitative High-Throughput drug screen in 47 multiple myeloma cell lines against the NCATS MIPE library collection: KMS20_JCRB cell viability assay (AID 1918973); also: nearly all actives have a fitted effect of over 45% in size
In short: (§1)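 Viability readout: CellTiter-Glo luminescence following 5 min room-temperature incubation with reagent. Prior exposure: 48 h, 37C, humidified 5% CO2, 500 cells per well.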

[2] = Quantitative High-Throughput drug screen in 47 multiple myeloma cell lines against the NCATS MIPE library collection: KMS26_JCRB cell viability assay (AID 1918975); also: nearly all actives have a fitted effect of over 45% in size
In short: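 Myeloma cells (500 per well) were exposed to MIPE 4.0 compounds by pin transfer and incubated 48 hours at 37C, 5% CO2. Viability was read as ATP by CellTiter-Glo luminescence, normalised to DMSO (100%) and media-only (0%) wells.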

[3] = Quantitative High-Throughput drug screen in 47 multiple myeloma cell lines against the NCATS MIPE library collection: NCIH929_DSMZ cell viability assay (AID 1918978); also: nearly all actives have a fitted effect of over 35% in size
In short: (§2)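 qHTS format: cells plated (500/well), pin-dosed with MIPE 4.0 compounds, kept 48 h at 37 °C. Readout was CellTiter-Glo luminescence, median RLU.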

[4] = Quantitative High-Throughput drug screen in 47 multiple myeloma cell lines against the NCATS MIPE library collection: OCIMY1_PLB cell viability assay (AID 1918979); also: nearly all actives have a fitted effect of over 35% in size
In short: as §2

[5] = Quantitative High-Throughput drug screen in 47 multiple myeloma cell lines against the NCATS MIPE library collection: MM1R_ATCC cell viability assay (AID 1918981); also: nearly all actives have a fitted effect of over 35% in size
In short: as §2

[6] = Quantitative High-Throughput drug screen in 47 multiple myeloma cell lines against the NCATS MIPE library collection: L363_DSMZ cell viability assay (AID 1918984); also: nearly all actives have a fitted effect of over 40% in size
In short: as §2

[7] = Quantitative High-Throughput drug screen in 47 multiple myeloma cell lines against the NCATS MIPE library collection: OCIMY7_PLB cell viability assay (AID 1918987); also: nearly all actives have a fitted effect of over 65% in size
In short: as §2

[8] = Quantitative High-Throughput drug screen in 47 multiple myeloma cell lines against the NCATS MIPE library collection: OCIMY5_PLB cell viability assay (AID 1918988); also: nearly all actives have a fitted effect of over 65% in size
In short: as §2

[9] = Quantitative High-Throughput drug screen in 47 multiple myeloma cell lines against the NCATS MIPE library collection: OPM1_PLB cell viability assay (AID 1918989); also: nearly all actives have a fitted effect of over 40% in size
In short: as §2

[10] = Quantitative High-Throughput drug screen in 47 multiple myeloma cell lines against the NCATS MIPE library collection: U266_ATCC cell viability assay (AID 1919864); also: nearly all actives have a fitted effect of over 35% in size
In short: as §2

[11] = Quantitative High-Throughput drug screen in 47 multiple myeloma cell lines against the NCATS MIPE library collection: XG6_PLB cell viability assay (AID 1919865); also: nearly all actives have a fitted effect of over 40% in size
In short: as §2

[12] = Quantitative High-Throughput drug screen in 47 multiple myeloma cell lines against the NCATS MIPE library collection: XG1_PLB cell viability assay (AID 1919866); also: nearly all actives have a fitted effect of over 35% in size
In short: as §2

[13] = Quantitative High-Throughput drug screen in 47 multiple myeloma cell lines against the NCATS MIPE library collection: MM1S_ATCC cell viability assay (AID 1918980); also: nearly all actives have a fitted effect of over 45% in size
In short: as §2

[14] = Quantitative High-Throughput drug screen in 47 multiple myeloma cell lines against the NCATS MIPE library collection: SKMM1_PLB cell viability assay (AID 1919863); conditions: SKMM1 myeloma viability, CellTiter-Glo ATP, 48 h; viability: hits give low values; also: nearly all actives have a fitted effect of over 35% in size
In short: as §2

[15] = Quantitative High-Throughput drug screen in 47 multiple myeloma cell lines against the NCATS MIPE library collection: KMS21BM_JCRB cell viability assay (AID 1918974); conditions: ATP luminescence, 48 h; viability: at 45.8 µM (top of the series) unless noted
In short: as §1

[16] = Quantitative High-Throughput drug screen in 47 multiple myeloma cell lines against the NCATS MIPE library collection: MMM1_PLB cell viability assay (AID 1918976); also: nearly all actives have a fitted effect of over 35% in size
In short: as §2

[17] = Quantitative High-Throughput drug screen in 47 multiple myeloma cell lines against the NCATS MIPE library collection: KMS28PE_JCRB cell viability assay (AID 1918983); also: nearly all actives have a fitted effect of over 35% in size
In short: as §2

[18] = Quantitative High-Throughput drug screen in 47 multiple myeloma cell lines against the NCATS MIPE library collection: KMS34_JCRB cell viability assay (AID 1918985); also: nearly all actives have a fitted effect of over 40% in size
In short: as §2

[19] = Quantitative High-Throughput drug screen in 47 multiple myeloma cell lines against the NCATS MIPE library collection: LP1_DSMZ cell viability assay (AID 1918982); also: nearly all actives have a fitted effect of over 35% in size
In short: as §2

[20] = Quantitative High-Throughput drug screen in 47 multiple myeloma cell lines against the NCATS MIPE library collection: MOLP8_DSMZ cell viability assay (AID 1918977); also: nearly all actives have a fitted effect of over 45% in size
In short: as §2
Potency is read from the fitted curve at half-maximal effect.

COc1cc2c(Nc3ccc(NC(=O)c4ccccc4)cc3)ncnc2cc1OCCCN1CCOCC1
active: Potency [1] 10.5 µM | Potency [2] 37.2 µM | Potency [3] 16.6 µM | Potency [4] 23.5 µM | Potency [5] 23.5 µM | Potency [7] 2.64 µM | Potency [8] 18.7 µM | Potency [9] 20.9 µM | Potency [10] 23.5 µM | Potency [11] 14.8 µM | Potency [12] 20.9 µM
inactive: Potency [6]

C[C@]12CC[C@H](O)CC1=CCC1C2CC[C@]2(C)C(n3cnc4ccccc43)=CCC12 (some centres not stated)
inactive: Potency [1] | Potency [4] | Potency [13] | Potency [6] | Potency [9] | viability [14] 80.8% | Potency [10] | Potency [12]
active: Potency [8] 18.7 µM | Potency [11] 14.8 µM

CCC(=C(c1ccccc1)c1ccc(OCCN(C)C)cc1)c1ccccc1
active: Potency [15] 18.7 µM | Potency [2] 20.9 µM | Potency [16] 23.5 µM | Potency [3] 20.9 µM | Potency [13] 29.6 µM | Potency [17] 18.7 µM | Potency [6] 20.9 µM | Potency [7] 20.9 µM | Potency [8] 29.6 µM | Potency [9] 20.9 µM | Potency [14] 20.9 µM | Potency [11] 20.9 µM | Potency [12] 16.6 µM
inactive: Potency [4] | Potency [18]

COc1c(N2C[C@@H]3CCCN[C@H]3C2)c(F)cc2c(=O)c(C(=O)O)cn(C3CC3)c12
inactive: Potency [1] | Potency [16] | Potency [5] | Potency [17] | Potency [9] | Potency [10] | Potency [12]
active: Potency [18] 9.35 µM

CNc1nccc(-c2cccnc2Oc2cc(C(=O)Nc3cccc(C(F)(F)F)c3)ccc2C)n1
active: Potency [1] 9.35 µM | Potency [16] 18.7 µM | Potency [3] 5.26 µM | Potency [13] 18.7 µM | Potency [5] 20.9 µM | Potency [19] 23.5 µM | Potency [17] 20.9 µM | Potency [6] 14.8 µM | Potency [18] 14.8 µM | Potency [7] 1.66 µM | Potency [9] 13.2 µM | Potency [14] 18.7 µM | Potency [10] 16.6 µM | Potency [11] 2.35 µM | Potency [12] 2.35 µM

CCN(CC)CCCCNc1ncc2cc(-c3cc(OC)cc(OC)c3)c(NC(=O)NC(C)(C)C)nc2n1
inactive: Potency [4]
active: Potency [1] 7.43 µM | Potency [3] 11.8 µM | Potency [13] 20.9 µM | Potency [5] 23.5 µM | Potency [19] 16.6 µM | Potency [17] 6.62 µM | Potency [6] 14.8 µM | Potency [18] 33.2 µM | Potency [7] 18.7 µM | Potency [8] 16.6 µM | Potency [9] 14.8 µM | Potency [10] 18.7 µM | Potency [11] 5.9 µM | Potency [12] 8.33 µM

Cn1cc(-c2ccncc2)c(-c2ccc(OCc3ccc4ccccc4n3)cc2)n1
active: Potency [15] 3.32 µM | Potency [2] 7.43 µM | Potency [16] 2.96 µM | Potency [4] 16.6 µM | Potency [13] 14.8 µM | Potency [5] 10.5 µM | Potency [6] 2.64 µM | Potency [7] 10.5 µM | Potency [8] 16.6 µM | Potency [9] 10.5 µM | Potency [10] 18.7 µM | Potency [11] 5.9 µM

COc1ccc2c(c1)CC[C@@H](CN(C)CC(=O)O)[C@H]2c1ccccc1
active: Potency [15] 5.26 µM | Potency [2] 1.87 µM | Potency [16] 14.8 µM | Potency [3] 5.26 µM | Potency [13] 9.35 µM | Potency [17] 4.18 µM | Potency [6] 1.66 µM | Potency [18] 4.69 µM | Potency [7] 0.833 µM | Potency [8] 1.48 µM | Potency [9] 10.5 µM | Potency [14] 1.05 µM | Potency [10] 16.6 µM | Potency [11] 0.833 µM | Potency [12] 0.833 µM

CN(C1CCc2c(c3ccccc3n2CC(=O)O)C1)S(=O)(=O)c1ccc(F)cc1 (configuration not stated)
active: Potency [15] 0.418 µM | Potency [13] 1.48 µM | Potency [6] 1.48 µM | Potency [8] 4.69 µM | Potency [10] 18.7 µM | Potency [11] 1.87 µM | Potency [12] 3.72 µM
inactive: Potency [2] | Potency [20] | Potency [3] | Potency [4]

CN[C@H]1CCc2cc(OC)c(OC)c(OC)c2-c2ccc(OC)c(=O)cc21
inactive: Potency [12]
active: Potency [2] 0.0148 µM | Potency [16] 0.0105 µM | Potency [20] 0.0235 µM | Potency [3] 0.0235 µM | Potency [5] 0.0066 µM | Potency [19] 0.0015 µM | Potency [17] 0.0019 µM | Potency [7] 0.001 µM | Potency [8] 0.0013 µM | Potency [14] 0.0037 µM | Potency [10] 0.0066 µM

C=C1C(=CC=C2CCCC3(C)[C@@H]([C@H](C)C=CC=CC(O)(CC)CC)CC[C@@H]23)C[C@@H](O)C[C@@H]1O (some centres not stated)
active: Potency [2] 23.5 µM | Potency [16] 20.9 µM | Potency [13] 10.5 µM | Potency [17] 26.4 µM | Potency [6] 23.5 µM | Potency [18] 20.9 µM | Potency [7] 29.6 µM | Potency [8] 10.5 µM | Potency [9] 18.7 µM | Potency [10] 23.5 µM | Potency [11] 18.7 µM | Potency [12] 20.9 µM

Cc1[nH]c2ccccc2c1CCNCc1ccc(C=CC(=O)NO)cc1
active: Potency [2] 0.0662 µM | Potency [20] 0.0526 µM | Potency [3] 0.0526 µM | Potency [4] 0.166 µM | Potency [13] 0.0743 µM | Potency [5] 0.0296 µM | Potency [17] 0.059 µM | Potency [18] 0.0526 µM | Potency [7] 0.0743 µM | Potency [8] 0.0418 µM | Potency [9] 0.0264 µM | Potency [14] 0.105 µM | Potency [10] 0.132 µM | Potency [11] 0.148 µM | Potency [12] 0.105 µM
